Source: PubChem BioAssay (Tox21)
Several values for one entry are separate records, joined by “and”; a condition that tells them apart may be missing. Identical values can stand only once. Inconclusive results are not listed. Activity calls are given as the source filed them. Calls follow the shape of the dose curve; as a rule, active = well fitted curve in the direction sought with a large enough effect in the repeat runs; inconclusive = weak or mixed curves; inactive = no such curve, though single readings can be large; an effect the other way counts as inactive or inconclusive.

Tests used:
[1] = A CellTox Green Cytotoxicity Assay to monitor cytotoxicity in HEK293 cells - 40 hour (AID 1224871); also: nearly all actives have a fitted effect of over 45% in size
How it was run: (§1)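 HEK293 cells premixed with CellTox Green dye were seeded at 600 cells/well and left 5 h at 37 C/5% CO2 before pin transfer of 23 nL compound in DMSO. Fluorescence from dye bound to dead-cell DNA was read during 40 h treatment.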

[2] = qHTS RealTime-Glo MT Cell Viability Assay in HEK293 cells - 16 hour (AID 1224872); also: top concentration of the series differs between compounds; nearly all actives have a fitted effect of over 50% in size
How it was run: (§2)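 Tox21 10K qHTS, HEK293, 600 cells/well, RealTime-Glo reagent co-dispensed with cells; 5 h preincubation, compound by pintool, 37 C, luminescence at 0–40 h.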

[3] = qHTS RealTime-Glo MT Cell Viability Assay in HepG2 cells - 8 hour (AID 1224873); also: nearly all actives have a fitted effect of over 55% in size
How it was run: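 HepG2 cells mixed with RealTime-Glo MT reagents (NanoLuc plus cell-permeant prosubstrate) were seeded at 600 cells/well, incubated 5 h at 37 C/5% CO2, then pinned with compounds in DMSO; nonlytic luminescence tracked viability during 40 h treatment.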

[4] = qHTS RealTime-Glo MT Cell Viability Assay in HEK293 cells - 40 hour (AID 1224874); details: RealTime-Glo luminescence; max response: stronger effect = lower value; also: nearly all actives have a fitted effect of over 50% in size
How it was run: (§3)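 HEK293 cells mixed with RealTime-Glo reagents (NanoLuc plus cell-permeant prosubstrate) at 600 cells/well, preincubated 5 h at 37 C/5% CO2, then given 23 nL compound in DMSO. Nonlytic luminescence from viable cells was read at 0, 8, 16, 24, 32 and 40 h.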

[5] = A CellTox Green Cytotoxicity Assay to monitor cytotoxicity in HEK293 cells - 24 hour (AID 1224875); also: series mostly up to about 77 µM; nearly all actives have a fitted effect of over 45% in size
How it was run: as §1

[6] = A CellTox Green Cytotoxicity Assay to monitor cytotoxicity in HepG2 cells - 16 hour (AID 1224876); also: nearly all actives have a fitted effect of over 45% in size
How it was run: (§4)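 HepG2 cells were seeded together with the CellTox Green dye at 600 cells/well, left 5 h at 37 C/5% CO2, then given compounds in DMSO. Fluorescence from dye bound to dead-cell DNA was read repeatedly over 40 h of treatment at 37 C.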

[7] = qHTS RealTime-Glo MT Cell Viability Assay in HepG2 cells - 32 hour (AID 1224877); also: nearly all actives have a fitted effect of over 55% in size
How it was run: (§5)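 Cells + NanoLuc/prosubstrate dispensed (600 cells/well) → 5 h at 37 C/5% CO2 → compounds in DMSO transferred → 40 h incubation at 37 C, luminescence read at 0, 8, 16, 24, 32, 40 h.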

[8] = A CellTox Green Cytotoxicity Assay to monitor cytotoxicity in HepG2 cells - 24 hour (AID 1224878); also: nearly all actives have a fitted effect of over 45% in size
How it was run: as §4

[9] = A CellTox Green Cytotoxicity Assay to monitor cytotoxicity in HepG2 cells - 40 hour (AID 1224879); also: nearly all actives have a fitted effect of over 40% in size
How it was run: as §4

[10] = qHTS RealTime-Glo MT Cell Viability Assay in HEK293 cells - 0 hour (AID 1224880)
How it was run: as §3

[11] = A CellTox Green Cytotoxicity Assay to monitor cytotoxicity in HEK293 cells - 32 hour (AID 1224881); also: nearly all actives have a fitted effect of over 40% in size
How it was run: as §1

[12] = A CellTox Green Cytotoxicity Assay to monitor cytotoxicity in HepG2 cells - 0 hour (AID 1224882); also: nearly all actives have a fitted effect of over 35% in size
How it was run: as §4

[13] = A CellTox Green Cytotoxicity Assay to monitor cytotoxicity in HepG2 cells - 32 hour (AID 1224883); also: nearly all actives have a fitted effect of over 50% in size
How it was run: as §4

[14] = A CellTox Green Cytotoxicity Assay to monitor cytotoxicity in HEK293 cells - 8 hour (AID 1224884); also: nearly all actives have a fitted effect of over 35% in size
How it was run: as §1

[15] = qHTS RealTime-Glo MT Cell Viability Assay in HepG2 cells - 16 hour (AID 1224885); also: nearly all actives have a fitted effect of over 50% in size
How it was run: as §5

[16] = qHTS RealTime-Glo MT Cell Viability Assay in HEK293 cells - 24 hour (AID 1224886)
How it was run: as §2

[17] = qHTS RealTime-Glo MT Cell Viability Assay in HEK293 cells - 8 hour (AID 1224887)
How it was run: as §3

[18] = A CellTox Green Cytotoxicity Assay to monitor cytotoxicity in HEK293 cells - 16 hour (AID 1224888); also: nearly all actives have a fitted effect of over 35% in size
How it was run: as §1

[19] = qHTS RealTime-Glo MT Cell Viability Assay in HepG2 cells - 0 hour (AID 1224889); also: nearly all actives have a fitted effect of over 50% in size
How it was run: as §5

[20] = A CellTox Green Cytotoxicity Assay to monitor cytotoxicity in HepG2 cells - 8 hour (AID 1224890); also: nearly all actives have a fitted effect of over 45% in size
How it was run: as §4
% is scaled to controls: 0 for no effect and ±100 for the full control effect.

CC(C)(O)C#CC(C)(C)O
inactive: Potency [1] | Potency [2] | Potency [3] | max response [4] 4.69% | Potency [5] | Potency [6] | Potency [7] | Potency [8] | Potency [9] | Potency [10] | Potency [11] | Potency [12] | Potency [13] | Potency [14] | Potency [15] | Potency [16] | Potency [17] | Potency [18] | Potency [19]

O=c1cc(CO)occ1O
inactive: Potency [1] | Potency [2] | Potency [3] | max response [4] 3.18% | Potency [5] | Potency [6] | Potency [7] | Potency [8] | Potency [9] | Potency [10] | Potency [11] | Potency [12] | Potency [13] | Potency [14] | Potency [15] | Potency [16] | Potency [17] | Potency [18] | Potency [19]

CC(=O)OC/C=C(\C)CC/C=C(\C)CCC=C(C)C
inactive: Potency [1] | Potency [2] | Potency [3] | max response [4] 12.3% and 2.35% | Potency [5] | Potency [6] | Potency [7] | Potency [8] | Potency [9] | Potency [10] | Potency [11] | Potency [12] | Potency [13] | Potency [14] | Potency [15] | Potency [16] | Potency [17] | Potency [18] | Potency [19] | Potency [20]

CC(=O)CC(C)(C)C1CCCCC1
inactive: Potency [1] | Potency [2] | Potency [3] | max response [4] 9.93% | Potency [5] | Potency [6] | Potency [7] | Potency [8] | Potency [9] | Potency [10] | Potency [11] | Potency [12] | Potency [13] | Potency [14] | Potency [15] | Potency [16] | Potency [17] | Potency [18] | Potency [19] | Potency [20]

CCCCCCCCCCCCN(CCCCCCCCCCCC)CCCCCCCCCCCC
inactive: Potency [1] | Potency [2] | Potency [3] | max response [4] 0.0553% | Potency [5] | Potency [6] | Potency [7] | Potency [8] | Potency [9] | Potency [10] | Potency [11] | Potency [12] | Potency [13] | Potency [14] | Potency [15] | Potency [16] | Potency [17] | Potency [18] | Potency [19] | Potency [20]

Cc1cnc(NS(=O)(=O)c2ccc(N)cc2)nc1
inactive: Potency [1] | Potency [2] | Potency [3] | max response [4] 2.61% | Potency [5] | Potency [6] | Potency [7] | Potency [8] | Potency [9] | Potency [10] | Potency [11] | Potency [12] | Potency [13] | Potency [14] | Potency [15] | Potency [16] | Potency [17] | Potency [18] | Potency [19]

Cc1cc(O)cc2c1O[C@](C)(CCC[C@H](C)CCC[C@H](C)CCCC(C)C)CC2
inactive: Potency [1] | Potency [2] | Potency [3] | max response [4] 5.25% | Potency [5] | Potency [6] | Potency [7] | Potency [8] | Potency [9] | Potency [10] | Potency [11] | Potency [12] | Potency [13] | Potency [14] | Potency [15] | Potency [16] | Potency [17] | Potency [18] | Potency [19] | Potency [20]

CC1(C)CO[C@@H](CC(=O)O)CN1
inactive: Potency [1] | Potency [2] | Potency [3] | max response [4] 4.58% | Potency [5] | Potency [6] | Potency [7] | Potency [8] | Potency [9] | Potency [10] | Potency [11] | Potency [12] | Potency [13] | Potency [14] | Potency [15] | Potency [16] | Potency [17] | Potency [18] | Potency [19]

CC(C[N+](C)(C)C)OC(N)=O (centres undefined)
inactive: Potency [1] | Potency [2] | Potency [3] | max response [4] 4.17% | Potency [5] | Potency [6] | Potency [7] | Potency [8] | Potency [9] | Potency [10] | Potency [11] | Potency [12] | Potency [13] | Potency [14] | Potency [15] | Potency [16] | Potency [17] | Potency [18] | Potency [19]

COC(=O)CCSCCC(=O)OC
inactive: Potency [1] | Potency [2] | Potency [3] | max response [4] 0.851% | Potency [5] | Potency [6] | Potency [7] | Potency [8] | Potency [9] | Potency [10] | Potency [11] | Potency [12] | Potency [13] | Potency [14] | Potency [15] | Potency [16] | Potency [17] | Potency [18] | Potency [19] | Potency [20]

Oc1ccc(C2CNCCc3c2cc(O)c(O)c3Cl)cc1 (centres undefined)
inactive: Potency [1] | Potency [2] | Potency [3] | max response [4] -10.9% | Potency [5] | Potency [6] | Potency [7] | Potency [8] | Potency [9] | Potency [10] | Potency [11] | Potency [12] | Potency [13] | Potency [14] | Potency [15] | Potency [16] | Potency [17] | Potency [18] | Potency [19]

CC(C)CCCC(C)N (centres undefined)
inactive: Potency [1] | Potency [2] | Potency [3] | max response [4] 5.83% | Potency [5] | Potency [6] | Potency [7] | Potency [8] | Potency [9] | Potency [10] | Potency [11] | Potency [12] | Potency [13] | Potency [14] | Potency [15] | Potency [16] | Potency [17] | Potency [18] | Potency [19] | Potency [20]

ClC(Cl)(Br)Br
inactive: Potency [1] | Potency [2] | Potency [3] | max response [4] -1.43% | Potency [5] | Potency [6] | Potency [7] | Potency [8] | Potency [9] | Potency [10] | Potency [11] | Potency [12] | Potency [13] | Potency [14] | Potency [15] | Potency [16] | Potency [17] | Potency [18] | Potency [19] | Potency [20]
